Screen size: about 39,000 compounds; about 1,500 (3.8%) were called active. For the sample, actives were picked, then their nearest neighbours and some compounds at random.

In the antibiotic and cytotoxicity screens of Wong et al. (2023) one finds cytotoxicity call data, which are given here for 60 molecules.

For the assay, the system named is HSkMC (human skeletal muscle cells). As to the kind of experiment: cytotoxicity call (relative viability < 0.9). Conditions: 10 µM.
In the case of `C=C(NC(=O)C(=C)NC(=O)c1csc(C2=N[C@@H]3c4csc(n4)[C@@H]4NC(=O)c5csc(n5)[C@H](C(C)(O)[C@@H](C)O)NC(=O)[C@H]5CSC(=N5)/C(=C/C)NC(=O)[C@H]([C@@H](C)O)NC(=O)c5csc(n5)[C@]3(CC2)NC(=O)[C@@H](C)NC(=O)C(=C)NC(=O)[C@@H](C)NC(=O)[C@@H]([C@H](C)CC)N[C@H]2C=Cc3c([C@@H](C)O)cc(nc3[C@@H]2O)C(=O)O[C@H]4C)n1)C(N)=O` (stereo not given in full), the cytotoxicity call is “inactive”.
In the case of `C[C@@H]1CN([C@@H](C)CO)C(=O)Cc2cc(NC(=O)Nc3ccc(C(F)(F)F)cc3)ccc2O[C@H]1CN(C)Cc1ccc(Oc2ccccc2)cc1`, the cytotoxicity call is “active”.
The same measure for `CC(C)NC(=O)Nc1ccc2c(c1)C(=O)N([C@H](C)CO)C[C@H](C)[C@@H](CN(C)S(=O)(=O)c1ccccc1)O2`: “inactive”; for `CCCc1nc2c(C)cc(-c3nc4ccccc4n3C)cc2n1Cc1ccc(-c2ccccc2C(=O)O)cc1`: “inactive”.
The same measure for `C[C@H]1CN([C@@H](C)CO)C(=O)Cc2cc(NC(=O)Nc3ccc(C(F)(F)F)cc3)ccc2O[C@@H]1CN(C)C(=O)Nc1ccc(C(F)(F)F)cc1`: “inactive”; for `C[C@@H]1CN([C@@H](C)CO)C(=O)Cc2cc(NC(=O)Nc3ccc(F)cc3)ccc2O[C@H]1CN(C)Cc1ccc(C(F)(F)F)cc1`: “inactive”; for `COc1ccc(S(=O)(=O)Nc2ccc3c(c2)C(=O)N([C@@H](C)CO)C[C@H](C)[C@H](CN(C)Cc2ccc(C(=O)O)cc2)OCCCC[C@H](C)O3)cc1`: “inactive”.
Regarding `C[C@@H]1CN([C@H](C)CO)C(=O)Cc2cc(NS(=O)(=O)c3ccc(F)cc3)ccc2O[C@@H]1CN(C)Cc1ccc(-c2ccccc2)cc1`, the cytotoxicity call was “active”.
The same measure for `CC(C)NC(=O)Nc1ccc2c(c1)CC(=O)N([C@@H](C)CO)C[C@@H](C)[C@@H](CN(C)S(=O)(=O)c1ccc(Cl)cc1)O2`: “inactive”; for `C[C@@H]1CN([C@@H](C)CO)C(=O)c2cc(NC(=O)c3ccccc3)ccc2O[C@@H](C)CCCCO[C@@H]1CN(C)C(=O)NC1CCCCC1`: “inactive”; for `CN(C)C(=O)C[C@H]1CC[C@@H](NC(=O)C2CCOCC2)[C@H](CO)O1`: “inactive”.
The entry for `CC(=O)N1Cc2cc(C(=O)NCc3cccc(F)c3)nc(-c3cccc(C4=CCCCC4)c3)c2[C@@H]1CCO` is “inactive”; for `C[C@@H]1CN([C@@H](C)CO)C(=O)c2cc(NC(=O)Nc3ccccc3)ccc2O[C@@H](C)CCCCO[C@H]1CN(C)S(=O)(=O)c1ccccc1F` it is “inactive”.
The same measure for `Cc1noc(C)c1NC(=O)N(C)C[C@H]1Oc2c(NC(=O)NC(C)C)cccc2C(=O)N([C@H](C)CO)C[C@H]1C`: “inactive”.
Turning to `C[C@@H]1CN([C@@H](C)CO)S(=O)(=O)c2ccc(C#CCN(C)C)cc2O[C@@H]1CN(C)Cc1ccncc1`, the cytotoxicity call was “inactive”.
The entry for `C[C@@H]1CN([C@H](C)CO)S(=O)(=O)c2ccc(-c3cncnc3)cc2O[C@H]1CN(C)C(=O)c1cccc(F)c1` is “inactive”; for `C[C@@H]1CN([C@@H](C)CO)C(=O)c2cccc(NC(=O)Nc3ccc4c(c3)OCO4)c2O[C@H]1CN(C)S(C)(=O)=O` it is “inactive”; for `CCCC#Cc1cnc2c(c1)C(=O)N([C@@H](C)CO)C[C@@H](C)[C@H](CN(C)S(=O)(=O)c1cccc(OC)c1)O2` it is “inactive”.
The entry for `C[C@H](CO)N1C[C@H](C)[C@@H](CN(C)S(=O)(=O)c2cn(C)cn2)Oc2c(NC(=O)c3ccc(-c4nccs4)cc3)cccc2C1=O` is “inactive”; for `O=C(Nc1ccc(-c2nc3ccc(NC(=O)c4ccc(Cl)cc4)cc3[nH]2)cc1)c1ccc(Cl)cc1` it is “active”; for `C[C@@H]1CN([C@H](C)CO)C(=O)Cc2cc(NC(=O)Nc3ccc4c(c3)OCO4)ccc2O[C@H]1CN(C)Cc1ccc(C(F)(F)F)cc1` it is “active”.
The entry for `C[C@H](CO)N1C[C@H](C)[C@@H](CN(C)Cc2ccc(Cl)c(Cl)c2)Oc2c(NC(=O)Nc3ccccc3)cccc2C1=O` is “active”; for `C[C@@H]1CN([C@H](C)CO)C(=O)c2cc(NS(=O)(=O)c3cccs3)ccc2O[C@@H]1CN(C)CC1CC1` it is “inactive”.
As for `C[C@H](CO)N1C[C@H](C)[C@@H](CN(C)Cc2ccc(Oc3ccccc3)cc2)Oc2ccc(NS(=O)(=O)c3ccccc3)cc2C1=O`, the cytotoxicity call was “inactive”.
The entry for `CO[C@@H]1[C@H](O[P@@](=O)(S)OC[C@H]2O[C@@H](n3cnc4c(N)ncnc43)C[C@@H]2O)[C@@H](CO)O[C@H]1n1ccc(=O)[nH]c1=O` is “active”; for `C[C@H]1CCCCO[C@@H](CN(C)Cc2ccc3c(c2)OCO3)[C@@H](C)CN([C@@H](C)CO)C(=O)c2cc(NC(=O)Nc3cccc4ccccc34)ccc2O1` it is “active”.
For the molecule `Cc1noc(C)c1S(=O)(=O)Nc1ccc2c(c1)C(=O)N([C@H](C)CO)C[C@H](C)[C@H](CN(C)S(C)(=O)=O)OCCCC[C@H](C)O2`, the cytotoxicity call was “inactive”.
The same measure for `O=C(CCCCCCC(=O)Nc1ccc([C@@H]2O[C@H](CSc3ccncc3)C[C@H](c3ccccc3)O2)cc1)NO`: “inactive”.
For the molecule `CCC(=O)Nc1ccc(C)c(C)c1`, the cytotoxicity call is “inactive”.
On to `C[C@H]1CN([C@@H](C)CO)C(=O)Cc2cc(NS(=O)(=O)c3ccc(F)cc3)ccc2O[C@H]1CN(C)Cc1ccc(Oc2ccccc2)cc1`, for which the cytotoxicity call was “active”.
Turning to `O=C(Nc1ccccc1)Nc1ccccc1`, the cytotoxicity call is “inactive”.
As for `COc1ccc(NC(=O)Nc2ccc3c(c2)CC(=O)N([C@H](C)CO)C[C@H](C)[C@@H](CN(C)Cc2ccc(-c4ccccc4)cc2)O3)cc1`, the cytotoxicity call was “active”.
The entry for `C[C@H](CO)N1C[C@H](C)[C@@H](CN(C)C(=O)c2ccccc2)OCCCC[C@H](C)Oc2ccc(NC(=O)Nc3ccccc3)cc2C1=O` is “inactive”; for `C[C@H]1CN([C@@H](C)CO)C(=O)c2cc(NC(=O)Nc3ccccc3)ccc2O[C@H]1CN(C)Cc1ccc(C(F)(F)F)cc1` it is “inactive”; for `CCCN(C)C[C@@H]1OCCCC[C@@H](C)Oc2ccc(NC(=O)Nc3ccc(OC)cc3)cc2C(=O)N([C@H](C)CO)C[C@@H]1C` it is “inactive”.
The same measure for `C[C@H](CO)N1C[C@H](C)[C@@H](CN(C)S(=O)(=O)c2cn(C)cn2)Oc2ccc(NC(=O)NC3CCCCC3)cc2C1=O`: “inactive”; for `C[C@@H]1CN([C@@H](C)CO)C(=O)c2cc(NC(=O)c3ccccc3)ccc2O[C@@H](C)CCCCO[C@H]1CN(C)S(=O)(=O)c1cccs1`: “inactive”.
Consider `C[C@@H]1CN([C@@H](C)CO)C(=O)c2cc(NC(=O)C3CCCCC3)ccc2O[C@@H]1CN(C)Cc1ccc(C(F)(F)F)cc1`, for which the cytotoxicity call was “inactive”.
The entry for `N#C[C@@H]1N[C@H](CO)[C@H]1c1ccccc1` is “inactive”.
The entry for `C[C@@H]1CN([C@H](C)CO)C(=O)Cc2cc(NS(=O)(=O)c3ccccc3)ccc2O[C@@H]1CN(C)Cc1ccc(-c2ccccc2)cc1` is “inactive”; for `C=CCOC(=O)[C@H]1[C@@H]2C(=O)O[C@@H](c3ccccc3)[C@@H](c3ccccc3)N2[C@@H](c2ccc(OCCOC(=O)[C@H]3C[C@H]4C(=O)N5CCC[C@H]5C(=O)N4[C@H]3c3cccc(OCCO)c3)cc2)[C@]12C(=O)Nc1ccccc12` it is “inactive”.
The entry for `C[C@@H]1CCCCO[C@@H](CN(C)Cc2ccc(C(F)(F)F)cc2)[C@H](C)CN([C@H](C)CO)C(=O)c2cc(NC(=O)Nc3ccc(C(F)(F)F)cc3)ccc2O1` is “inactive”; for `COc1ccccc1S(=O)(=O)N[C@@H]1CC[C@H](CCNC(=O)C2CC2)O[C@H]1CO` it is “inactive”; for `C[C@@H]1CN([C@@H](C)CO)C(=O)Cc2cc(NC(=O)C3CCCCC3)ccc2O[C@H]1CN(C)C(=O)Nc1ccc(C(F)(F)F)cc1` it is “inactive”.
Take `COc1ccc(CN(C)C[C@H]2Oc3c(NC(=O)c4ccc(-c5nccs5)cc4)cccc3C(=O)N([C@@H](C)CO)C[C@@H]2C)cc1`: the cytotoxicity call was “inactive”.
The entry for `Cc1noc(C)c1NC(=O)N(C)C[C@@H]1Oc2ccc(NC(=O)CCCN(C)C)cc2C(=O)N([C@@H](C)CO)C[C@H]1C` is “inactive”; for `C[C@@H]1CN([C@H](C)CO)C(=O)Cc2cc(NS(=O)(=O)c3ccccc3)ccc2O[C@H]1CN(C)Cc1ccc(Cl)c(Cl)c1` it is “active”; for `C[C@@H]1CCCCO[C@H](CN(C)Cc2ccc(C(F)(F)F)cc2)[C@H](C)CN([C@@H](C)CO)C(=O)c2cc(NC(=O)NC3CCCCC3)ccc2O1` it is “active”.
The same measure for `Cc1ccc(S(=O)(=O)Nc2ccc3c(c2)CC(=O)N([C@H](C)CO)C[C@H](C)[C@H](CN(C)Cc2ccc(C(F)(F)F)cc2)O3)cc1`: “active”.
In the case of `C[C@@H]1CN([C@H](C)CO)C(=O)c2cc(NC(=O)Nc3ccc(C(F)(F)F)cc3)ccc2O[C@@H](C)CCCCO[C@@H]1CN(C)S(=O)(=O)c1cccs1`, the cytotoxicity call was “inactive”.
As for `C[C@H](CO)N1C[C@H](C)[C@H](CN(C)Cc2ccccc2C(F)(F)F)OCc2ccccc2-c2c(n(C)c3ccccc23)C1=O`, the cytotoxicity call was “active”.
The same measure for `CC(=O)Oc1cc2c(c(C)c1OC(C)=O)CC=C1[C@@]2(C)CC[C@@]2(C)[C@H]3C[C@](C)(C(=O)O)CC[C@]3(C)CC[C@]12C`: “active”; for `CCCCCCCCCCCCCCCC[N+](C)(C)Cc1ccccc1.[Cl-]`: “active”; for `C[C@@H]1CN([C@@H](C)CO)S(=O)(=O)c2ccc(-c3cncnc3)cc2O[C@@H]1CN(C)C(=O)Cc1cccnc1`: “inactive”.
The entry for `O=C(C[C@H]1C[C@H]2c3cc(NS(=O)(=O)c4ccc(F)cc4)ccc3O[C@H]2[C@H](CO)O1)NCc1ccc(Oc2ccccc2)cc1` is “inactive”; for `C[C@H]1CN([C@@H](C)CO)C(=O)c2cccc(NC(=O)c3cnccn3)c2O[C@H]1CN(C)Cc1ccncc1` it is “inactive”; for `Nc1cc(Cl)ncn1` it is “inactive”.
As for `C[C@H]1CCCCO[C@H](CN(C)CC2CC2)[C@@H](C)CN([C@@H](C)CO)C(=O)c2cc(NC(=O)c3ccccc3)ccc2O1`, the cytotoxicity call was “inactive”.
The same measure for `CCCC(=O)Nc1ccc2c(c1)C(=O)N(C)C[C@@H](OC)[C@@H](C)CN(Cc1ccc(-c3ccccn3)cc1)[C@@H](C)CO2`: “inactive”; for `COc1ccc(S(=O)(=O)Nc2ccc3c(c2)C(=O)N([C@@H](C)CO)C[C@H](C)[C@H](CN(C)C(=O)c2ccccc2)OCCCC[C@@H](C)O3)cc1`: “inactive”.
